Assay [1] deals with Plasmodium falciparum Sir2 (PF13_0152, Sir2A). Put plainly: Plasmodium falciparum Sir2A binding compounds – biochemical, small-molecule microarray, 635 nm fluorescence, primary screen (AID 1098).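 Further: score merges spot fluorescence intensity with its signal-to-noise ratio.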 Particulars: fluorescence 635 nm, higher = more signal.
A short description of assay [2]: probe aDKK1 binding to arrayed compounds – biochemical, biotinylated probe, 635/667 nm fluorescence, primary screen (AID 1099).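 Further: score merges 667nm spot fluorescence with signal to noise across triplicate slides; reference of the scale not given here.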 The conditions noted are these: small-molecule microarray, higher = more signal.
Assay [3] can be described thus: probe aCHRDL2 binding to arrayed compounds – biochemical, biotinylated probe, 635/667 nm fluorescence, primary screen (AID 1100). The conditions noted are these: small-molecule microarray, higher = more signal.
The nature of assay [4]: change in splice reporter luminescence, either direction, cell-based, HEK293, spliceosome inhibition project, primary screen (AID 1101).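 Further: HEK293 cells carrying a splicing-competent luciferase reporter gene; test concentration not given here.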 Particulars: HEK293 splicing luciferase reporter, 24 h, higher = more signal, called active from +8 up or from −8 down.
Assay [5] concerns the target Fibroblast growth factor 10 (Homo sapiens) (UniProt O15520). Put plainly: compounds binding fibroblast growth factor 10 – biochemical, small-molecule microarray, 635 nm fluorescence, primary screen (AID 1102). Particulars: FGF10 binding, fluorescence 635 nm, higher = more signal.
The subject of assay [6] is glycogen synthase kinase-3 (GSK3A per assay name; protocol says GSK3B). Put plainly: compounds binding glycogen synthase kinase-3 – biochemical, small-molecule microarray, 635 nm fluorescence, GSK3A, primary screen (AID 1103). Further: the record names both GSK3A and GSK3B. The conditions noted are these: fluorescence 635 nm, higher = more signal.
Assay [7] has as its target Epidermal growth factor receptor (Homo sapiens) (UniProt P00533). Put plainly: compounds binding epidermal growth factor receptor – biochemical, small-molecule microarray, 635 nm fluorescence, primary screen (AID 1104).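 Further: score merges 667 nm emission intensity with spot signal to noise over triplicate slides.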 Particulars: EGFR binding, higher = more signal.
Assay [8] addresses Follistatin-related protein 3 (Homo sapiens) (UniProt O95633). Put plainly: compounds binding follistatin-related protein 3 – biochemical, small-molecule microarray, 635 nm fluorescence, primary screen (AID 1105).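 Further: score merges emission near 667 nm and signal to noise per printed spot across three slides.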 The conditions noted are these: FSTL3 binding, higher = more signal.
For assay [9], the target named is Dickkopf-related protein 1 (Homo sapiens) (UniProt O94907). The assay is described as follows: small molecules binding DKK1 protein – biochemical, small-molecule microarray, 635 nm fluorescence scan, primary screen (AID 1106).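 Further: score merges emission near 667 nm with signal to noise over three replicate slides.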 The conditions noted are these: higher = more signal.
Sequence of Dickkopf-related protein 1 (Homo sapiens) (O94907 whole entry, looked up): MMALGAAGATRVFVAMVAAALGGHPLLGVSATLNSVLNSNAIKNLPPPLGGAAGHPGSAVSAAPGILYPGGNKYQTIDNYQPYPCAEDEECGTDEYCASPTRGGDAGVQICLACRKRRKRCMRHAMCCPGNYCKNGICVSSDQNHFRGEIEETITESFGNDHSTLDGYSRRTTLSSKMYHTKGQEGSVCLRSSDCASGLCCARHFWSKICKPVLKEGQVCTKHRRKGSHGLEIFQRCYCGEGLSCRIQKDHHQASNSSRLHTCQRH
The test system of assay [10] is Inhibin beta A chain (activin A). The assay is described as follows: small molecules binding activin A – biochemical, small-molecule microarray, 635 nm fluorescence scan, primary screen (AID 1107).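 Further: mouse activin A protein probed at 4.33 µg/mL on printed slides; score merges bound-protein fluorescence near 667 nm with spot signal-to-noise.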 Particulars: INHBA, higher = more signal.

The text below walks through data of PubChem BioAssay.

The source made the active and inactive calls.

Sequence of Follistatin-related protein 3 (Homo sapiens) (O95633 whole entry, looked up): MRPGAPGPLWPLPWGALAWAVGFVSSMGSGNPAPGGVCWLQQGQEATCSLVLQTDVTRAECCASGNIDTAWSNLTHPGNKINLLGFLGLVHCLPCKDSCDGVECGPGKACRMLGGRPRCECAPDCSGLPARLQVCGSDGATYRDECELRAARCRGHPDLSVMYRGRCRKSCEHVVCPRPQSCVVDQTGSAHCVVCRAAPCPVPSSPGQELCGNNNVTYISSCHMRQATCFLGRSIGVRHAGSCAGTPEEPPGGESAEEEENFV
Sequence of Fibroblast growth factor 10 (Homo sapiens) (O15520 whole entry, looked up): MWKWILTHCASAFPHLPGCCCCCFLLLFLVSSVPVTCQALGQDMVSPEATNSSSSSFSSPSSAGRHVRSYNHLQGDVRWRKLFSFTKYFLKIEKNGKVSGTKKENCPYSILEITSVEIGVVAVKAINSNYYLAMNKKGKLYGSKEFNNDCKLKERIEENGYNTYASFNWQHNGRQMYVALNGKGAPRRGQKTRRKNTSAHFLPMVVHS
Sequence of Epidermal growth factor receptor (Homo sapiens) (P00533 whole entry, looked up): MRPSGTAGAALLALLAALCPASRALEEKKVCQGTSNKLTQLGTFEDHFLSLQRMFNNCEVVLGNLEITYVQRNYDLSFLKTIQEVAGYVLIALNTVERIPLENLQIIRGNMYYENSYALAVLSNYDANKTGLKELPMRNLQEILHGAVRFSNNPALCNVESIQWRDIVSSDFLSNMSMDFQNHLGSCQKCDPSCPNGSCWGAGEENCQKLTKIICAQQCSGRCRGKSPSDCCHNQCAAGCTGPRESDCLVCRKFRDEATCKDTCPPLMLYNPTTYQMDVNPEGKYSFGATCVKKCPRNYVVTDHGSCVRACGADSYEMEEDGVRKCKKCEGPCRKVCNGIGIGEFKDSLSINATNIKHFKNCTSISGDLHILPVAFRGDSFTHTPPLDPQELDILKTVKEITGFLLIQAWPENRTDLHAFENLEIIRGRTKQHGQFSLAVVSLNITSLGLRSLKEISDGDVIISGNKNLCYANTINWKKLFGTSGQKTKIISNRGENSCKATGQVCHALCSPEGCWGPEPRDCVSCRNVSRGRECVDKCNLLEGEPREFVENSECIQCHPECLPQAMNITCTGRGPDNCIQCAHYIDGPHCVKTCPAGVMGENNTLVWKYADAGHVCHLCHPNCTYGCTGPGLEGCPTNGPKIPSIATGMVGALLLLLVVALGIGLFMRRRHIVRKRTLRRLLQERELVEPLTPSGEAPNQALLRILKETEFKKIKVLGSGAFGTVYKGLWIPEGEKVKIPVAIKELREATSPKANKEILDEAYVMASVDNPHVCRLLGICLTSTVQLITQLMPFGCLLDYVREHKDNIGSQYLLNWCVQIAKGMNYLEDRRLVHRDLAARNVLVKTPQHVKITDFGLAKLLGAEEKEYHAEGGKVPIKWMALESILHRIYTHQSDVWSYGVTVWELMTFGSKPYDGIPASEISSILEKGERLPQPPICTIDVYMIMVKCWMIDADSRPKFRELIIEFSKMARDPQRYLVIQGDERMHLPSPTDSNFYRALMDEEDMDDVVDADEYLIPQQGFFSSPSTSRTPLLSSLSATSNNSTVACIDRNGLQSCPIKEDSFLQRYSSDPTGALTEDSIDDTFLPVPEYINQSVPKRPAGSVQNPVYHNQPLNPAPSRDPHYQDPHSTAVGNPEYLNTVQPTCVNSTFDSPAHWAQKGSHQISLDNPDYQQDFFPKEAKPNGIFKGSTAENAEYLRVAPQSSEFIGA

On to `C#CCCCON=C1C[C@@H](O)[C@@H](O)[C@@H]2[C@@H]3C(=O)N(CC)C(=O)[C@@H]3CC[C@H]12`, for which the composite z-score in [1] is 0.581; in [2] it was -0.189; in assay [3], -0.267; in assay [5], 0.301; in assay [6], -0.396; in [7] it was 0.285. For the same compound, the figures for the composite z-score in [8], in [9] and in [10] were -0.331, 0.209 and -0.124, respectively. In addition, the z-score in assay [4] was 0.385 (inactive).

`C[C@H]1CC[C@H]2C(=O)OC(COc3ccc(C(C)(C)C)cc3)CN2[C@@H]1c1ccc(Br)cc1` (stereo not given in full): the composite z-score in assay [1] is 0.528; in assay [2] it was -0.254; in [3], -0.242; in assay [5], 0.172; in [6] it was 0.364; in assay [7], -0.128. Besides, the composite z-score in assay [8] was 0.58; in assay [9], -0.039; in assay [10], 0.451. For the same compound, the z-score in assay [4] is -0.216 (inactive).

In the case of `Cc1cc2c(nc1C)CCCCN2CC(O)CN1CCCc2nc(-c3ccc(Br)cc3)ccc21` (stereo not given), the composite z-score was 0.704 in assay [1]; -0.0514 in assay [2]; -0.332 in assay [3]; 0.874 in assay [5]; 0.62 in assay [6]; 0.597 in assay [7]. For the same compound, the values for the composite z-score in [8], in assay [9] and in assay [10] were 1.21, 0.446 and 0.481, respectively. The z-score in assay [4] is 0.0168 (inactive).

On to `CO[C@H]1COC(=O)[C@H](C)COC(=O)[C@H](C)NC(=O)CC=C[C@H]1C`, for which the composite z-score was 0.378 in assay [1]; -0.579 in assay [2]; -1.42 in assay [3]; 1.07 in assay [5]; 1.24 in assay [6]; 1.54 in assay [7]. The composite z-score in assay [8] was 1.51; in [9], 1.28; in [10], 0.843. In addition, the z-score in assay [4] is 0.0547 (inactive).

Regarding `C[C@@H]1CC[C@H]2C(=O)O[C@@H](CN=[N+]=[N-])CN2[C@H]1c1ccc(Br)cc1`, the composite z-score in assay [1] was 0.584; in assay [2], 0.0195; in [3], -0.669; in [5] it was 0.382; in [6], 0.636; in [7], 0.343. For the same compound, the composite z-score in assay [8] worked out at 0.345; in assay [9], 0.857; in [10] it was 0.455. Also, the z-score in assay [4] was 0.659 (inactive).

As to `CCc1cc2c(nc1CC)CCN(CCC(C)=NO[C@@H]1O[C@H](COC(C)=O)[C@@H](OC(C)=O)[C@H](OC(C)=O)[C@H]1OC(C)=O)C2`, the composite z-score in [1] is 0.8; in [2], -0.0154; in assay [3] it was -0.82; in assay [5], 1.14; in assay [6] it was 0.642; in assay [7], 0.905. Further, the figures for the composite z-score in [8], in [9] and in [10] were 1.32, 1.32 and 0.703, respectively. In assay [4], the z-score was -0.763 (inactive).

`C[C@@H]1CC[C@H]2C(=O)O[C@@H](COc3ccc(C(C)(C)C)cc3)CN2[C@H]1c1ccc(Br)cc1`: the composite z-score was 0.418 in [1]; -0.251 in [2]; -0.427 in assay [3]; 0.0543 in assay [5]; 0.158 in assay [6]; -0.0032 in assay [7]. The composite z-score was 0.0224 in assay [8], 0.191 in [9] and 0.0996 in assay [10]. For the same compound, the z-score in assay [4] was 0.0739 (inactive).

For the compound `CC(C)CON=C1C[C@@H](O)[C@@H](O)[C@@H]2[C@@H]3C(=O)N([C@@H](C)c4ccccc4)C(=O)[C@@H]3CC[C@@H]12`, the composite z-score in assay [1] is -0.201; in [2], 0.083; in assay [3], 0.767; in assay [5] it was 0.266; in assay [6], -0.0708; in [7] it was 0.191. The composite z-score is -0.279 in assay [8], -0.24 in [9] and 0.467 in [10]. The z-score in assay [4] is 0.226 (inactive).

Turning to `COc1ccc(-c2cnnc(CCCn3ccnc3-c3ccccc3)n2)cc1`, the composite z-score in assay [1] was 0.442; in [2] it was 0.0096; in assay [3] it was -0.592; in assay [5], 0.7; in [6], 0.7; in assay [7], 0.929. The composite z-score in assay [8] is 1.37; in [9], 1.02; in [10], 0.327. Further, the z-score in assay [4] is -1.04 (inactive).

`CCN1C(=O)[C@H]2[C@H]3[C@H](O)[C@H](O)CC(=NOCC[C@@H]4C=C[C@H](OC(C)=O)[C@@H](COC(C)=O)O4)[C@@H]3CC[C@H]2C1=O`: the composite z-score in assay [1] is 0.0458; in assay [2], -0.107; in [3] it was -0.426; in assay [5] it was 0.476; in [6], 0.0008; in assay [7] it was 0.498. In addition, the composite z-score was determined as 0.38 in assay [8], 0.476 in assay [9] and 0.079 in assay [10]. Also, the z-score in assay [4] was -0.0787 (inactive).

In the case of `O=C(NCCC[N+]1=CC=NC1c1ccccc1)N1CCCc2nc(-c3ccc(Br)cc3)ccc21` (stereo not given), the composite z-score in assay [1] is 1.02; in assay [2], -0.128; in assay [3], -0.346; in assay [5], 0.0448; in [6] it was 0.212; in assay [7] it was 0.221. The composite z-score in assay [8] is -0.0767; in assay [9] it was 0.42; in assay [10] it was 0.435. For the same compound, in [4], the z-score was -0.106 (inactive).

Consider `CCOC(=O)[C@H](Cc1ccccc1)NC(=O)CCC1CC(OC(=O)NCc2ccc3c(c2)OCO3)CC2(CCCC(COC(=O)NCCOc3ccccc3)O2)O1` (stereo not given in full), for which the composite z-score in assay [1] was 0.653; in assay [2] it was -0.388; in assay [3], -0.704; in [5], 0.881; in [6], 1.1; in [7], 0.628. Also, the values for the composite z-score in assay [8], in assay [9] and in [10] were 1.31, 1.16 and -0.0859, respectively. Also, the z-score in assay [4] was -1.13 (inactive).

In the case of `COc1ccc(O[C@H]2C=C[C@@H](c3ccccc3)O[C@@H]2CON=C(C)CCN2CCCc3nc(C)c(C)cc32)cc1`, the composite z-score in assay [1] was 0.625; in [2], -0.325; in [3], -0.156; in assay [5], 0.735; in [6] it was 0.73; in assay [7] it was 0.227. Also, the results for the composite z-score in assay [8], in [9] and in assay [10] were 0.616, 0.552 and 0.917, respectively. Moreover, the z-score in [4] is -0.204 (inactive).
